# Data taken from PubChem BioAssay (EPA / NIEHS).
# “And” between values parts separate entries of the source, which are not always exact repeats. Identical values can stand only once. Inconclusive results are not listed. Some structures have more than one record in an assay (separate samples or runs), and their calls can disagree. The source made the active and inactive calls. The calls were made as follows, unless noted: active = hit-call score of the fitted dose curve at least 0.9, where 1 is the maximum; inconclusive = response in the unintended direction; inactive = score below 0.9.
# Assays:
# [1] = biological target: human Dopamine Transporter (DAT), SLC6A3 (gene 6531) (UniProt Q01959); assay: NVS_TR_hDAT: NovaScreen (NVS) Transporter Assay for human Dopamine Transporter (DAT) (AID 2283374);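 also: activity means loss of bound radioligand signal relative to DMSO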
# Outline: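 hDAT membranes + tritiated/iodinated radioligand, competitive displacement; 1 h; filter scintillation readout. Single conc 25 uM (duplicate), then conc-response for actives. DMSO = negative control.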
# [2] = biological target: Estrogen receptor beta (Homo sapiens) (UniProt Q92731); assay: OT_ER_ERbERb_1440: Odyssey Thera (OT) 24-hour HEK293T Protein-Complementation Assay for Estrogen Receptor-beta/-beta Homodimer (AID 2283380);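 also: scored as signal increase over DMSO baseline for both agonists and antagonists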
# Chain of Estrogen receptor beta (Homo sapiens) (Q92731 whole entry, looked up, the tested form may be a part): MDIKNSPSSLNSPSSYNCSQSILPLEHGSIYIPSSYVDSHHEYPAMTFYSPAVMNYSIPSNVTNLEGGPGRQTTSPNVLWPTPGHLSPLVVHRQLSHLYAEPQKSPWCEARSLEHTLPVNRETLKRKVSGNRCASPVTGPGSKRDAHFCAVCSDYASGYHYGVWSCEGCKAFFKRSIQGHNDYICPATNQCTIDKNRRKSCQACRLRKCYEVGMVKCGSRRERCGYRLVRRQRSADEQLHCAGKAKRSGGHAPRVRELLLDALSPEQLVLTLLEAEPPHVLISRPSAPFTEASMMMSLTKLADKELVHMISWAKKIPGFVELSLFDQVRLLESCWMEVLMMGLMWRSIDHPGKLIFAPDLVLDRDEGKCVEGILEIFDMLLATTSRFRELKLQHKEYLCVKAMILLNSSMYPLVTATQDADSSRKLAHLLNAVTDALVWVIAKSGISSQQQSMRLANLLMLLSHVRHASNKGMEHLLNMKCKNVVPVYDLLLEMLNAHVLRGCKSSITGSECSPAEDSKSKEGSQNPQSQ
# Outline: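 HEK293T cells stably expressing ER beta LBD (aa 310-547) homodimer fragment-complementation reporter, dosed 24 h. Cells formaldehyde-fixed, Draq5-stained; gain in nuclear (agonist) or nuclear plus cytoplasmic (antagonist) fluorescence versus DMSO read by laser scanning cytometry.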
# [3] = biological target: Estrogen receptor (Homo sapiens) (UniProt P03372); assay: OT_ERa_GFPERaERE_0480: Odyssey Thera (OT) 8-hour HeLa Transcription Induction Assay for Estrogen Receptor (AID 2283381; active = hit-call score of the fitted dose curve at least 0.9, where 1 is the maximum; inactive = score below 0.9)
# Chain of Estrogen receptor (Homo sapiens) (P03372 whole entry, looked up): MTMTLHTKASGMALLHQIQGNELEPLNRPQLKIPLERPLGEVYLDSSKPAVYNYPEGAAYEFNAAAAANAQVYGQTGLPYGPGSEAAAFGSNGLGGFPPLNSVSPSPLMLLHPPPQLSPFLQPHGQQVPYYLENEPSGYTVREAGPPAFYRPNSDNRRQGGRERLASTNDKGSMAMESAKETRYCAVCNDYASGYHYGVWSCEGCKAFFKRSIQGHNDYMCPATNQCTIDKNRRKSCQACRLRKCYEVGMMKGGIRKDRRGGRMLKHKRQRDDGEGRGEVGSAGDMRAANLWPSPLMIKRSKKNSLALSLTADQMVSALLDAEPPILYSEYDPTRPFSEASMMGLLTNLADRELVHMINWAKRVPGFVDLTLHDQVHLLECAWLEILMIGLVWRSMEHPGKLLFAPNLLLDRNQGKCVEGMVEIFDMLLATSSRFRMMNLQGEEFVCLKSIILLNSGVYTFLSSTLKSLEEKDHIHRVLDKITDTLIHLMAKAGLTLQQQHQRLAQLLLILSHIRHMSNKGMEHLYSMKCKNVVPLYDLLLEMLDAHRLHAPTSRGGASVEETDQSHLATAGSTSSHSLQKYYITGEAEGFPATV
# Outline: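 An 8 h HeLa transcription-induction format with a GFP reporter under ERE control, read by fluorescence microscopy; single endpoint fitted positively with DMSO as baseline.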
# [4] = biological target: Estrogen receptor (Homo sapiens) (UniProt P03372); assay: OT_ERa_GFPERaERE_0120: Odyssey Thera (OT) 2-hour HeLa Transcription Induction Assay for Estrogen Receptor (AID 2283382)
# Outline: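 Two-hour compound treatment of HeLa cells preceded microscopy imaging of an inducible fluorescent reporter. Image-based quantification gave one endpoint, analysed for signal increase relative to DMSO controls.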
# [5] = biological target: Retinoic acid receptor RXR-alpha (Homo sapiens) (UniProt P19793); assay: OT_NURR1_NURR1RXRa_0480: Odyssey Thera (OT) 8-hour HEK293T Protein Complementation Assay for Nurr1/retinoid X receptor (RXR) (AID 2283385)
# Chain of Retinoic acid receptor RXR-alpha (Homo sapiens) (P19793 whole entry, looked up, the tested form may be a part): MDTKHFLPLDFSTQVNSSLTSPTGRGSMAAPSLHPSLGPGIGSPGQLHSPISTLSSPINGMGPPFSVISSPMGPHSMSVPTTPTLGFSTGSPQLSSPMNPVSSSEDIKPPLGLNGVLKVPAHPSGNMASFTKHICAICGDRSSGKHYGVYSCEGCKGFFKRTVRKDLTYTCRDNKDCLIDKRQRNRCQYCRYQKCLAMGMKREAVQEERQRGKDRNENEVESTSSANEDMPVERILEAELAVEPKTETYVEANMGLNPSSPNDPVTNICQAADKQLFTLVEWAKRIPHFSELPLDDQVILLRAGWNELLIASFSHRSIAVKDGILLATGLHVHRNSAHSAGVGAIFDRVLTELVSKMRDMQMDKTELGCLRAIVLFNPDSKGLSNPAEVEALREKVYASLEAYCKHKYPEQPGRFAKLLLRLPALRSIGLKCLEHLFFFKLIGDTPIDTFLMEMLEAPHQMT
# Outline: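 Gain in fluorescent complementation signal over DMSO, measured 8 hours after chemical dosing of human kidney HEK293T cells, indicated enhanced Nurr1–RXRα association.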
# [6] = biological target: Peroxisome proliferator-activated receptor gamma (Homo sapiens) (UniProt P37231); assay: OT_PPARg_PPARgSRC1_1440: Odyssey Thera (OT) 24-hour Protein-Complementation Assay for Peroxisome Proliferator-activated Receptor Gamma/ SRC-1 Co-activator (AID 2283388)
# Chain of Peroxisome proliferator-activated receptor gamma (Homo sapiens) (P37231 whole entry, looked up, the tested form may be a part): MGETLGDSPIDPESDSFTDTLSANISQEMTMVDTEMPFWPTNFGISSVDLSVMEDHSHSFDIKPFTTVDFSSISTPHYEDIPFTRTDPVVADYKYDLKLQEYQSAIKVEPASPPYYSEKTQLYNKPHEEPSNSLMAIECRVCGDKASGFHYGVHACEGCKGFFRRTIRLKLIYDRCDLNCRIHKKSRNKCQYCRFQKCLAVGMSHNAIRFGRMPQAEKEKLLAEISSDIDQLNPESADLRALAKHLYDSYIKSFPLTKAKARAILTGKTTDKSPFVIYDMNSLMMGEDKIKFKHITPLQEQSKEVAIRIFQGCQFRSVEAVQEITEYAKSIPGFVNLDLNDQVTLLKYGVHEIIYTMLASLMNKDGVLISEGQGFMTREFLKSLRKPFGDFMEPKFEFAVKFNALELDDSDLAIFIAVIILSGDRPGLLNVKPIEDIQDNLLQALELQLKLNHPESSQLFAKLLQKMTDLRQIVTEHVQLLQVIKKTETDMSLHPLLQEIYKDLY
# Outline: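 Cells carrying the PPARg/SRC-1 fragment-complementation reporter receive compound for 24 hours, are fixed and counterstained with Draq5, then imaged. Increased nuclear relative to cytoplasmic YFP fluorescence above DMSO baseline indicates binding activity.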
# [7] = biological target: human Norepinephrine Transporter (NET), SLC6A2 (gene 6530) (UniProt P23975); assay: NVS_TR_hNET: NovaScreen (NVS) Transporter Assay for human Norepinephrine Transporter (NET) (AID 2283377);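 also: cell-free membrane protein extracted from CHO cells expressing human NET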;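 as to AC50: displacement of radioligand from human NET seen as loss of scintillation signal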
# Chain of human Norepinephrine Transporter (NET), SLC6A2 (gene 6530) (P23975 whole entry, looked up): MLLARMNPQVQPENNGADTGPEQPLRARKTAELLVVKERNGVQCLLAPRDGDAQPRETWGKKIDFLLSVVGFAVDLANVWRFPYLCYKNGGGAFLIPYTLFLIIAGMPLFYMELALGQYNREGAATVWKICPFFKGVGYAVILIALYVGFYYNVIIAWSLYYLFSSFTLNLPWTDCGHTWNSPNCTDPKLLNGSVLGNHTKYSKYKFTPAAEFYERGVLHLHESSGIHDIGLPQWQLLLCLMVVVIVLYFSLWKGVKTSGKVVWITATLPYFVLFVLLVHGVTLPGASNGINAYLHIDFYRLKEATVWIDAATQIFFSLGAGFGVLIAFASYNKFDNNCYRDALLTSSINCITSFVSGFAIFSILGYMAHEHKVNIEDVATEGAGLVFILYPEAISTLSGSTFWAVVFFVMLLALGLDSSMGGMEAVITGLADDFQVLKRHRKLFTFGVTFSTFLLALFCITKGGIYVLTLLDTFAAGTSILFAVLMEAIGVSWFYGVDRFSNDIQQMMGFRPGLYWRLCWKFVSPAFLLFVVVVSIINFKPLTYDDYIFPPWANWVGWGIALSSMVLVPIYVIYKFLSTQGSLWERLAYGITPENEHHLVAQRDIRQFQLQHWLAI
# Outline: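 CHO cell extracts expressing the transporter; tritiated or iodinated tracer displaced competitively; filtration plus scintillation readout at 1 h. Single-point duplicates at 25 uM, concentration series for follow-up; activity = signal drop relative to DMSO.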
# [8] = biological target: Agonist Androgen Response Element (ARE), AR (gene 367) (UniProt P10275); assay: OT_AR_ARELUC_AG_1440: Odyssey Thera (OT) 24-hour CHO-K1 Luciferase Assay for Agonist Androgen Response Element (ARE) (AID 2283379)
# Chain of Agonist Androgen Response Element (ARE), AR (gene 367) (P10275 whole entry, looked up): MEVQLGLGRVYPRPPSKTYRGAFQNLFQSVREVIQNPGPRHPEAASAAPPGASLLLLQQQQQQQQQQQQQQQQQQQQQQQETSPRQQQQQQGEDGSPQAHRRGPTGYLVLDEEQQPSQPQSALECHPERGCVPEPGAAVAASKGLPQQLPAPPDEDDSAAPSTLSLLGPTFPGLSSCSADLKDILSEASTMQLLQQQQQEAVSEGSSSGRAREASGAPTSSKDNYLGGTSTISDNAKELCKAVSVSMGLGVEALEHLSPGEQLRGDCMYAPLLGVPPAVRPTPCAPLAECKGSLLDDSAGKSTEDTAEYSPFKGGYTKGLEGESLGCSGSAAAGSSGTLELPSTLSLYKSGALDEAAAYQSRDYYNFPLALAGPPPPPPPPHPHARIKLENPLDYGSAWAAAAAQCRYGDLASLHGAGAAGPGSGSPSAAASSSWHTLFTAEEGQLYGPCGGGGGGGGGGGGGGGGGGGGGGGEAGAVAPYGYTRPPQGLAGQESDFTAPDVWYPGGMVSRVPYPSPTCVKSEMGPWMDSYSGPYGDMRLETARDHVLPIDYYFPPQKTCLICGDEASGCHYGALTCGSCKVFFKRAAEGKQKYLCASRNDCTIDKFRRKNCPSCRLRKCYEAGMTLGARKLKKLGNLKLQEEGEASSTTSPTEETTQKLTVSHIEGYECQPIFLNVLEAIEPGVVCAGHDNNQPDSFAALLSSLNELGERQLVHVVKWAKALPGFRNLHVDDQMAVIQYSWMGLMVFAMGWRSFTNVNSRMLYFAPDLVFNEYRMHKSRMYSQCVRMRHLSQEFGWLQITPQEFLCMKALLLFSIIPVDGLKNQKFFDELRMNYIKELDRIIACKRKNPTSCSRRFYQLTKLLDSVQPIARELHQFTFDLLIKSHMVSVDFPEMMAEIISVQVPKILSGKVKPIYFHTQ
# Outline: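 Gain-of-signal reporter endpoint: cells (CHO-K1, hamster) are treated 24 h, luciferin/ATP reagent added, and luminescence compared with DMSO baseline.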
# [9] = biological target: Bile acid receptor (Homo sapiens) (UniProt Q96RI1); assay: OT_FXR_FXRSRC1_0480: Odyssey Thera (OT) 8-hour HEK293T Protein-Complementation Assay for Farnesoid X receptor/SRC-1 Co-activator (AID 2283383)
# Outline: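 Readings were taken 8 h after dosing HEK293T cells in a split-reporter complementation format pairing FXR with SRC-1. Increased fluorescence relative to DMSO-treated wells defined activity.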
# [10] = biological target: Bile acid receptor (Homo sapiens) (UniProt Q96RI1); assay: OT_FXR_FXRSRC1_1440: Odyssey Thera (OT) 24-hour HEK293T Protein-Complementation Assay for Farnesoid X receptor/SRC-1 Co-activator (AID 2283384)
# Outline: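 Single endpoint, analysed for increased fluorescence against DMSO controls. HEK293T cells carrying FXR and SRC-1 linked to complementary reporter halves were exposed to chemicals for 24 h before reading.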
# [11] = biological target: Peroxisome proliferator-activated receptor gamma (Homo sapiens) (UniProt P37231); assay: OT_PPARg_PPARgSRC1_0480: Odyssey Thera (OT) 8-hour Protein-Complementation Assay for Peroxisome Proliferator-activated Receptor Gamma / SRC-1 Co-activator (AID 2283387);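 also: nuclear to cytoplasmic split Venus YFP fluorescence ratio reporting PPARg SRC-1 interaction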
# Outline: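 HEK293T transiently transfected with PPARg and SRC-1 fused to Venus YFP fragments, compounds 8 h at 37C. Fixed, Draq5-stained cells imaged; nuclear/cytoplasmic 488 nm fluorescence ratio over at least 350 cells per image; gain fitted versus DMSO.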
# [12] = CEETOX_H295R_11DCORT: CeeTox H295R High-throughput Steroidogenesis Assay for 11-Deoxycortisol (11DCORT) (AID 2283432; active = hit-call score of the fitted dose curve at least 0.9, where 1 is the maximum; inactive = score below 0.9;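 as to AC50: human adrenal H295R cells prestimulated with 10 µM forskolin for 48 h; 11-deoxycortisol secreted into the medium measured by LC-MS/MS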); conditions: actives raise or lower the signal
# Outline: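 H295R cells prestimulated 48 h with 10 uM forskolin, then exposed 48 h to chemical in 0.1% DMSO. 11-Deoxycortisol in medium quantified by HPLC-MS/MS after MTBE extraction; bidirectional fit versus DMSO. MTT viability read in same wells.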
# [13] = CEETOX_H295R_OHPREG: CeeTox H295R High-throughput Steroidogenesis Assay for OH-Pregnenolone (OHPREG) (AID 2283434; active = hit-call score of the fitted dose curve at least 0.9, where 1 is the maximum; inactive = score below 0.9); conditions: actives raise or lower the signal
# Outline: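 H295R, 10 uM forskolin pre-stim 48 h; test chemical 48 h, 0.1% DMSO final. MTBE extraction, reverse-phase C18 HPLC-ESI+ MS/MS of medium. Gain/loss vs DMSO; viability by MTT in same wells.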
# [14] = CEETOX_H295R_OHPROG: CeeTox H295R High-throughput Steroidogenesis Assay for OH-Progesterone (OHPROG) (AID 2283435; active = hit-call score of the fitted dose curve at least 0.9, where 1 is the maximum; inactive = score below 0.9;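 as to AC50: human adrenal H295R cells primed 48 h with 10 µM forskolin; 17alpha-hydroxyprogesterone secreted into medium measured by HPLC-MS/MS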); conditions: actives raise or lower the signal
# Outline: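 Human adrenocortical H295R cells, passage 10 or lower, were treated with chemical for 48 h after forskolin priming, and hormone output in the medium was quantified by LC-MS/MS.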
# [15] = CEETOX_H295R_ANDR: CeeTox H295R High-throughput Steroidogenesis Assay for Androstenedione (ANDR) (AID 2283436; active = hit-call score of the fitted dose curve at least 0.9, where 1 is the maximum; inactive = score below 0.9;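 also: human H295R adrenal cells exposed for 48 h with androstenedione measured in medium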); conditions: actives raise or lower the signal
# Outline: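 48 h chemical exposure, H295R cells, DMEM/F12 + ITS+ and Nu-Serum. Medium androstenedione: MTBE extraction, C18 reverse-phase HPLC, ESI+ MS/MS. Fit bidirectional vs DMSO; MTT viability in same wells.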
# [16] = CEETOX_H295R_CORTIC: CeeTox H295R High-throughput Steroidogenesis Assay for Corticosterone (CORTIC) (AID 2283437; active = hit-call score of the fitted dose curve at least 0.9, where 1 is the maximum; inactive = score below 0.9;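 also: corticosterone secreted into medium quantified by mass spectrometry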;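 as to AC50: human H295R adrenal cells prestimulated with forskolin before chemical exposure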); conditions: actives raise or lower the signal
# Outline: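 48 h forskolin (10 uM) prestim, then 48 h chemical exposure, final DMSO 0.1%. Readout: corticosterone in medium by LC-MS/MS after MTBE extraction. Gain/loss fit vs DMSO; MTT viability in same wells.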
# [17] = CEETOX_H295R_CORTISOL: CeeTox H295R High-throughput Steroidogenesis Assay for Cortisol (AID 2283438; active = hit-call score of the fitted dose curve at least 0.9, where 1 is the maximum; inactive = score below 0.9;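 also: cortisol secreted into medium quantified by LC-MS/MS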); conditions: actives raise or lower the signal
# Outline: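 Steroidogenesis in H295R, per modified OECD 456: 48 h forskolin (10 uM), then 48 h exposure, 0.1% DMSO. Cortisol by extraction and tandem MS; viability by MTT (570/650 nm); cytotoxic chemicals diluted and re-tested.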
# [18] = biological target: mouse Estrogen Receptor alpha (Era), Esr1 (gene 13982) (UniProt P19785); assay: NVS_NR_mERa: NovaScreen (NVS) Nuclear Receptor Binding Assay for mouse Estrogen Receptor alpha (Era) (AID 2283378);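 also: hit means loss of bound radioligand signal relative to DMSO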
# Chain of mouse Estrogen Receptor alpha (Era), Esr1 (gene 13982) (P19785 whole entry, looked up): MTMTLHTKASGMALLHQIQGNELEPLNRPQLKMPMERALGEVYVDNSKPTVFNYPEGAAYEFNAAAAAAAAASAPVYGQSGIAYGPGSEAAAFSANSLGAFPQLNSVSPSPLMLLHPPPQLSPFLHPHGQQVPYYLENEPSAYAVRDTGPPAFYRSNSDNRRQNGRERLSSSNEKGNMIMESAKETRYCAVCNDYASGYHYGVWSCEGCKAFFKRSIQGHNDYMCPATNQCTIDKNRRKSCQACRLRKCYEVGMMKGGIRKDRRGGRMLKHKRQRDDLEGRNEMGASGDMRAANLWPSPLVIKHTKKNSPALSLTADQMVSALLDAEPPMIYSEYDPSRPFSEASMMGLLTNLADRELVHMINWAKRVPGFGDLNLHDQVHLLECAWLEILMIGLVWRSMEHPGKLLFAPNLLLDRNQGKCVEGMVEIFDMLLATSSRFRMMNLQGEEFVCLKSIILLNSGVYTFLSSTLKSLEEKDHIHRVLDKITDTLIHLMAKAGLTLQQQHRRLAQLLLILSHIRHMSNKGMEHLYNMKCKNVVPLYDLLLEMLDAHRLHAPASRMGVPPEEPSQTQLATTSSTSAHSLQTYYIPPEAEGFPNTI
# Outline: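 Measurements come from scintillation counting after filtration, taken 18 hours after chemicals were added to a cell-free mouse Era preparation with radioligand. Screening was duplicate at 25 uM, with concurrent positive and negative controls and confirmatory concentration series for actives.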
# [19] = biological target: Retinoic acid receptor RXR-alpha (Homo sapiens) (UniProt P19793); assay: OT_NURR1_NURR1RXRa_1440: Odyssey Thera (OT) 24-hour HEK293T Protein Complementation Assay for Nurr1/retinoid X receptor (RXR) (AID 2283386)
# Outline: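 Cell-based binding reporter: HEK293T cells, 24 h exposure, fluorescence-detected fragment complementation, DMSO as baseline.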
# [20] = biological target: rat Serotonin Transporter (SERT), Slc6a4 (gene 25553) (UniProt P31652); assay: NVS_TR_rSERT: NovaScreen (NVS) Transporter Assay for rat Serotonin Transporter (SERT) (AID 2283375)
# Chain of rat Serotonin Transporter (SERT), Slc6a4 (gene 25553) (P31652 whole entry, looked up): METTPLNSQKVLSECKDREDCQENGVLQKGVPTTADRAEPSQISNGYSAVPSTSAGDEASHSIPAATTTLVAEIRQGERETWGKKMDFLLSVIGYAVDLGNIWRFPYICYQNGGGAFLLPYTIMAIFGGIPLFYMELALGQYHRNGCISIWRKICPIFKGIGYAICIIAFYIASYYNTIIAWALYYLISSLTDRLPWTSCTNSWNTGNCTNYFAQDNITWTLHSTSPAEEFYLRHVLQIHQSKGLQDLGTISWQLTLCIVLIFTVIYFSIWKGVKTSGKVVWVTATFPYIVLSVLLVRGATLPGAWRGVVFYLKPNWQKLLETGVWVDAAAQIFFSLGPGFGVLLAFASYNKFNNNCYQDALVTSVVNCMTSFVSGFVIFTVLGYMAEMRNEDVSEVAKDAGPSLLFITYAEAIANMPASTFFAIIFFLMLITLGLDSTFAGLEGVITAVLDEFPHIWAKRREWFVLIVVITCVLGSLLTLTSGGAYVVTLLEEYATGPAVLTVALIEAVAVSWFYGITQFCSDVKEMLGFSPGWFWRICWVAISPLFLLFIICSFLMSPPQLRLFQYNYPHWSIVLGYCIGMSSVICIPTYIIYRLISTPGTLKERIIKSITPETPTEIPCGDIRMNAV
# Outline: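 Using rat forebrain membrane SERT, test chemicals compete with a radioligand for 1 hour, and bound counts are taken by filter-based scintillation. Screening starts at 25 uM in duplicate, followed by concentration series for actives.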
smiles,measurement,setting,value
O=C(NO)C1(NS(=O)(=O)c2ccc(Oc3ccc(F)cc3)cc2)CCOCC1,AC50,[1],8.77 µM (active)
same,outcome,[2],inactive
same,outcome,[3],inactive
same,outcome,[4],inactive
same,outcome,[5],inactive
same,outcome,[6],inactive
CCN(CC)C(=S)SSC(=S)N(CC)CC,AC50,[1],10.4 µM (active)
same,AC50,[7],0.344 µM (active)
same,outcome,[8],inactive
same,outcome,[2],inactive
same,AC50,[3],92.5 µM (active)
same,AC50,[4],77.7 µM (active)
same,outcome,[9],inactive
same,outcome,[10],inactive
same,outcome,[11],inactive
same,outcome,[6],inactive
same,outcome,[12],inactive
same,outcome,[13],inactive
same,outcome,[14],inactive
same,outcome,[15],inactive
same,outcome,[16],inactive
same,outcome,[17],inactive
c1ccc2c(c1)-c1cccc3c1c-2cc1ccccc13,outcome,[18],inactive
same,outcome,[2],inactive
same,outcome,[3],inactive
same,AC50,[4],77.5 µM (active)
same,outcome,[5],inactive
same,AC50,[19],11.2 µM (active)
same,outcome,[19],inactive
same,outcome,[6],inactive
same,AC50,[12],2.55 µM (active)
same,AC50,[13],2 µM (active)
same,AC50,[14],3.71 µM (active)
same,outcome,[16],inactive
same,outcome,[17],inactive
COc1cc(C(C)C)c2c(c1)S(=O)(=O)N(COc1cc(=O)n3cccc(OCCN4CCCCC4)c3n1)C2=O,AC50,[1],2.87 µM (active)
same,AC50,[7],4.47 µM (active)
same,outcome,[8],inactive
same,AC50,[3],23.2 µM (active)
same,outcome,[4],inactive
same,outcome,[9],inactive
same,AC50,[10],19.3 µM (active)
same,AC50,[5],3.02 µM (active) and 4 µM (active)
same,AC50,[19],2.9 µM (active)
same,outcome,[19],inactive
same,outcome,[6],inactive
Cc1cccc(O)c1C,outcome,[18],inactive
same,outcome,[2],inactive
same,outcome,[3],inactive
same,outcome,[4],inactive
same,outcome,[9],inactive
same,outcome,[10],inactive
same,outcome,[6],inactive
CCCC(CCC)C(=O)O,outcome,[18],inactive
same,outcome,[3],inactive
same,outcome,[4],inactive
same,AC50,[5],90.4 µM (active)
same,outcome,[5],inactive
same,outcome,[19],inactive
same,outcome,[11],inactive
same,outcome,[6],inactive
NC(=O)N1c2ccccc2C=Cc2ccccc21,outcome,[18],inactive
same,outcome,[2],inactive
same,outcome,[3],inactive
same,outcome,[4],inactive
same,outcome,[19],inactive
same,outcome,[6],inactive
COc1cc2c(c(OC)c1OC)-c1ccc(OC)c(=O)cc1[C@@H](NC(C)=O)CC2,outcome,[8],inactive
same,outcome,[2],inactive
same,outcome,[3],inactive
same,outcome,[4],inactive
same,AC50,[9],0.0869 µM (active)
same,AC50,[10],0.03 µM (active)
same,AC50,[5],8.86 µM (active)
same,outcome,[5],inactive
same,AC50,[19],10.6 µM (active)
same,outcome,[19],inactive
same,outcome,[6],inactive
same,outcome,[12],inactive
same,outcome,[13],inactive
same,outcome,[14],inactive
same,outcome,[15],inactive
same,outcome,[16],inactive
same,outcome,[17],inactive
CNC(C)=O,outcome,[7],inactive
same,outcome,[2],inactive
same,outcome,[3],inactive
same,outcome,[4],inactive
same,outcome,[5],inactive
same,outcome,[19],inactive
same,outcome,[11],inactive
same,outcome,[6],inactive
c1ccc2cc3ccccc3cc2c1,AC50,[7],6.95 µM (active)
same,outcome,[2],inactive
same,outcome,[3],inactive
same,outcome,[4],inactive
same,outcome,[9],inactive
same,outcome,[10],inactive
same,outcome,[5],inactive
same,AC50,[19],72.7 µM (active)
same,outcome,[11],inactive
same,outcome,[6],inactive
CC[C@H](C)C(=O)O[C@H]1C[C@H](O)C=C2C=C[C@H](C)[C@H](CC[C@@H](O)C[C@@H](O)CC(=O)O)[C@H]21,outcome,[1],inactive
same,outcome,[2],inactive
same,outcome,[3],inactive
same,outcome,[4],inactive
same,outcome,[5],inactive
same,outcome,[19],inactive
same,outcome,[6],inactive
same,AC50,[12],5.33 µM (active)
same,AC50,[13],1.06 µM (active)
same,AC50,[14],5.55 µM (active)
same,AC50,[16],6.77 µM (active)
same,outcome,[17],inactive
CCCCCCCCN(C)C,AC50,[20],12.5 µM (active)
same,outcome,[3],inactive
same,outcome,[4],inactive
same,outcome,[5],inactive
same,outcome,[19],inactive
same,outcome,[11],inactive
same,outcome,[6],inactive
same,outcome,[12],inactive
same,outcome,[13],inactive
same,outcome,[14],inactive
same,outcome,[16],inactive
same,outcome,[17],inactive
O=S(=O)(O)c1ccc(N=Nc2c(O)ccc3cc(S(=O)(=O)O)ccc23)cc1,outcome,[20],inactive
same,outcome,[3],inactive
same,outcome,[4],inactive
same,outcome,[10],inactive
same,outcome,[5],inactive
same,outcome,[19],inactive
COS(C)(=O)=O,outcome,[18],inactive
same,outcome,[3],inactive
same,outcome,[5],inactive
same,outcome,[19],inactive
same,outcome,[6],inactive
CCCCCCCCCC,outcome,[1],inactive
same,outcome,[20],inactive
same,outcome,[2],inactive
same,outcome,[3],inactive
same,outcome,[4],inactive
same,outcome,[9],inactive
same,outcome,[10],inactive
same,outcome,[5],inactive
same,outcome,[19],inactive
same,outcome,[6],inactive
